Test results as given in the OligoGym collection.

Molecular target: PPP1R13B
Experiment: pooled miR-30 sensor sort-seq; sequence = guide strand
Conditions: shRNA
Further: reference of the scale not given here.

In order of rising sensor-assay potency score (higher = more potent):
1. TTCCTTGGCAACCAACATCTGC  -1.09
2. TACACTGCTTTAACTGACTTAT  -0.93
3. TACATTTATTACATTTCTCTGA  -0.374
4. TTCAGAAATAGACTGCTGCTGA  0.172
5. TTAACTGACTTATTTAAGGCGC  0.229
6. TTTCTTCAGCTTGTTCTCCTGG  0.329
7. TAAGAGTTCCTTCTGCTGCTGA  0.621

Molecular target: PPP1R15A
Experiment: as above
Conditions: shRNA

In order of falling sensor-assay potency score (higher = more potent):
1. AAGAGAACTTGTTAACTCCCTC  0.225
2. TAGAGGTTCTGTGAGCTTCTTT  0.0683
3. TTCTGTTCTTTTATCCTCCGTG  -0.152
4. TTTACTGCTTCCACCAGCCAGG  -0.645
5. TTCAGGAAGGGAACTGCTGGTT  -0.684
6. TTTTACTGCTTCCACCAGCCAG  -1.03
7. TTGCCAGAGGAGTCCTAGCTTC  -1.05
8. ATGGACAGTGACCTTCTCGGAG  -1.22
9. TCCTTTTACTGCTTCCACCAGC  -1.39
10. TGGACAGTGACCTTCTCGGAGA  -1.41
11. TAGGGGAGTCTCAGGGTCCGGA  -1.44
12. TTCTGTGAGCTTCTTTCTTTAC  -1.62

Molecular target: PPP1R3A
Experiment: as above
Conditions: shRNA

In order of falling sensor-assay potency score (higher = more potent):
1. TAAAATGTCATAATGTGTCTGC  0.498
2. TATAGGTACAAATTCATTCTGA  0.416
3. TTGAATTACAAATATTTTCTGA  -0.0203
4. TTGGTGAATGAGACACATCTGC  -0.3
5. TTGATGAACAAACTTGACCAGT  -0.427
6. TGGATTAGCATTATCATCCAGG  -0.615
7. TTTGTTTTTCATTAACACCTAA  -0.646
8. TTATCATCAACTCTAATTCTTT  -0.712
9. TTGTTTTTCATTAACACCTAAA  -0.918
10. TTGAACAATGAATAGTCCCATT  -1.02
11. TTACATATACTAACTTCTCAAA  -1.14
12. TATAGGTATTTAATGATCCAAA  -1.48

Molecular target: PPP2R2B
Experiment: as above
Conditions: shRNA

In order of rising sensor-assay potency score (higher = more potent):
1. TAAACTCTTCAGGTAATCGAAC  -0.877
2. TTCTTCTATTTCTAAACTCTTC  -0.752
3. TTTTACTCTCCTGCTCTCGTTG  -0.655
4. TAGAGGGAACACAGCTTGCTGC  -0.62
5. TATTTCTAAACTCTTCAGGTAA  -0.582
6. TTCATAGAGGGAACACAGCTTG  -0.115
7. TTGACGGTCAAGTAGTCCCTGG  -0.065
8. TTAAATACTACAGACAACCTCA  0.289
9. TCTGTTGCTTGGATCTTCCGGC  0.454
